Screens deposited in PubChem by National Center for Advancing Translational Sciences (NCATS).
DT40 TDP1 CPT – DT40-hTDP1 cell growth loss with CPT. 12% of 420,000 active. chicken DT40 Tdp1-/-;hTDP1 cells + 20 nM CPT, ATP luminescence, 48 h. Potency, µM (top dose mostly 46.2 µM), for the others: at the top dose activity change, negative = growth inhibition, hits mostly inhibitors; also: nearly all actives have a fitted effect of over 55% in size
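Chicken DT40 Tdp1-/- cells stably complemented with human TDP1 were seeded at 400 cells/well in medium containing 20 nM camptothecin, exposed to pin-transferred compounds, and grown at 37 °C for at least 48 hr. Viability was read as ATP luminescence.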
DT40 TDP1 no CPT – qHTS for Inhibitors of human tyrosyl-DNA phosphodiesterase 1 (TDP1): qHTS in cells in absence of CPT; AID 686978, 2013; Potency, µM (doses to about 46.2 µM), without a hit: top-dose activity change, negative = growth inhibition, usual class: inhibitors; DT40 Tdp1-/- hTDP1 cells, no CPT, ATP luminescence, 48 h; 15% of 420,000 active; also: nearly all actives have a fitted effect of over 55% in size
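Chicken DT40 Tdp1-/- cells stably complemented with human TDP1 were seeded at 400 cells/well with DMSO in place of 20 nM camptothecin. After compound pinning, cells grew at least 48 hr at 37 °C; viability read by CellTiter-Glo luminescence.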
Gal4-VP16 FLuc – Gal4-VP16 reporter inhibition counter-screen. Drosophila S2 Gal4-VP16 UAS-luciferase, luminescence, 20 h. 3.5% of 310,000 active. AID 2546. Potency, µM (highest dose often 53.6 µM), for the others: at the highest dose activity, negative = inhibition, actives largely listed as inhibitors;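 also: Gal4-VP16 expression switched on by copper sulfate through the metallothionein promoter; nearly all actives have a fitted effect of over 50% in size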
ELG1 DNA repair – inhibitors of ELG1-dependent DNA repair in HEK293T cells; AID 504467; Potency, µM (doses to about 46.1 µM), for the others: at the top dose activity change, negative = inhibition, usual class: inhibitors; 2.3% of 330,000 active; HEK293T ELG1-luciferase reporter, luminescence, 16 h; DNA damage induced by 5-fluorouridine; also: nearly all actives have a fitted effect of over 55% in size
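HEK293T cells expressing luciferase-tagged ELG1 (2,000/well) received 5-Fluorouridine plus compound or DMSO for 16 hr at 37 °C. Luciferase was read by ONE-Glo luminescence after 30 min at room temperature.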
RORg inh – ROR gamma (mouse) transcription inhibition; P51450; Drosophila S2 Gal4-RORgamma UAS-luciferase reporter, 20 h; Potency, µM (highest dose often 53.6 µM), without a hit: top-dose activity change, negative = inhibition, most hits filed as inhibitors; 5.4% of 310,000 active; AID 2551; also: nearly all actives have a fitted effect of over 60% in size
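Stably transfected Drosophila Schneider cells are the test system, with ROR gamma fused to Gal4 and luciferase under UAS control; luminescence is read after 20 hr of 700 uM copper sulfate induction at ambient temperature.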
12-LOX inh – inhibitors of human 12S-lipoxygenase ALOX12. 1.1% of 580,000 active. AID 1671190. purified 12hLO, xylenol orange hydroperoxide absorbance. Potency, µM (top dose mostly 108 µM), inactives show top-dose activity change, negative = inhibition, usual class: inhibitors. P18054
Target sequence (P18054 whole entry, looked up): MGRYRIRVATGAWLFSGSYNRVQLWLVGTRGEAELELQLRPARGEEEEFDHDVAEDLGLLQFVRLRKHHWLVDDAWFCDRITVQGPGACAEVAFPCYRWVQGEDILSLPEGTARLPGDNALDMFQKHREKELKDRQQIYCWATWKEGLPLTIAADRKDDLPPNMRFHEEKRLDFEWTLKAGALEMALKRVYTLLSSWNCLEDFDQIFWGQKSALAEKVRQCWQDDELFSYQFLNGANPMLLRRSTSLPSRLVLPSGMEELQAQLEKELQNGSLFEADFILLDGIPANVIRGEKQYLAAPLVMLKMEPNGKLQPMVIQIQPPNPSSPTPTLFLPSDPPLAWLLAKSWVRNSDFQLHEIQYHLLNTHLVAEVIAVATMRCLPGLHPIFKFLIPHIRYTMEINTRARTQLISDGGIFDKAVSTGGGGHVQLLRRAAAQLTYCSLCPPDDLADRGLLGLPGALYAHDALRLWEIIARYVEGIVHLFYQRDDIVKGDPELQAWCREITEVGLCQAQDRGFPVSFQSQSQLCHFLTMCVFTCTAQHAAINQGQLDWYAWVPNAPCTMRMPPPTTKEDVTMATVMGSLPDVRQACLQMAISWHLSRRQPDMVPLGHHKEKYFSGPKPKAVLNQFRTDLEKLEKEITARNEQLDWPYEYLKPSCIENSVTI
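Purified human 12hLO (150 nM final) in 25 mM Hepes, 0.01% Triton X-100, pH 7.0 was preincubated 15 min at room temperature with compound. Then 40 uM arachidonic acid was added, 30 min. Hydroperoxide was read by Fe-XO absorbance ratio 573/405 nm.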
Starred values were filed as active, the others as inactive; [ ] = another dose, or the depositor's remark. This is a sample that favours compounds with a hit; in the whole collection about 15% have one here. Calls follow the shape of the dose curve; as a rule, active = well fitted curve in the direction sought with a large enough effect; inconclusive = small, poorly fitted or top-dose-only effect, or another doubt; inactive = no such curve, though single readings can be large; an effect the other way counts as inactive or inconclusive. % is scaled to controls: 0 for no effect and ±100 for the full control effect; potency is read from the fitted curve at half-maximal effect.

For Cn1ccnc1CN1C(=O)CO[C@H]2CN(CCCc3ccccc3)C[C@H]21 the results were 12-LOX inh 20%[176 µM].
OCCNCc1cc(Br)ccc1OCc1ccc(Cl)cc1 was read as DT40 TDP1 CPT 21µM*, DT40 TDP1 no CPT 29µM*, Gal4-VP16 FLuc -9%, ELG1 DNA repair -15%, RORg inh 27% and 12-LOX inh -6%.
Cc1ccc(Cn2ncc3c(N4CCN(C5CCCC5)CC4)ncnc32)cc1 was read as DT40 TDP1 CPT inconclusive, DT40 TDP1 no CPT -26%, Gal4-VP16 FLuc -3%, ELG1 DNA repair -18%, RORg inh 12% and 12-LOX inh -8%.
For CC1=C/C(=N\NC(=S)NCc2ccccc2)CC1 the results were DT40 TDP1 CPT 1.5µM*, DT40 TDP1 no CPT 1.3µM*, Gal4-VP16 FLuc 3.2µM*, ELG1 DNA repair -9%, RORg inh 0.56µM* and 12-LOX inh 0%.
For COc1ccc(Cn2c(SCC#N)nc3ccc(N4CCOCC4)cc3c2=O)cc1 the results were DT40 TDP1 CPT inconclusive, DT40 TDP1 no CPT inconclusive, Gal4-VP16 FLuc inconclusive, ELG1 DNA repair inconclusive, RORg inh 10µM* and 12-LOX inh 81%.
CCOc1ccc(CCNc2nc3ccc(C)cc3n3cnnc23)cc1OCC was read as DT40 TDP1 CPT inconclusive, DT40 TDP1 no CPT 16µM*, Gal4-VP16 FLuc -7%, ELG1 DNA repair inconclusive, RORg inh 6% and 12-LOX inh 61%.
OC(CN1CCCC1)c1ccccc1 (stereo not drawn) was read as DT40 TDP1 CPT inconclusive and DT40 TDP1 no CPT -28%.
For CCOc1c2c(nc3ccc(Cl)cc13)CCC2 the results were DT40 TDP1 CPT inconclusive, DT40 TDP1 no CPT inconclusive, Gal4-VP16 FLuc -24%, ELG1 DNA repair 4%, RORg inh 11µM* and 12-LOX inh -5%.
For CCOC(=O)c1ccc(NC(=S)NC(=O)c2cncc(Br)c2)cc1 the results were DT40 TDP1 CPT -19%, DT40 TDP1 no CPT -15%, Gal4-VP16 FLuc inconclusive, ELG1 DNA repair 23%, RORg inh 2.2µM* and 12-LOX inh -13%.
For Cc1ccc(C(=O)Nc2ccccc2N2CCN(C(=O)C(C)C)CC2)cc1C the results were DT40 TDP1 CPT inconclusive, DT40 TDP1 no CPT 13µM*, Gal4-VP16 FLuc -12%, ELG1 DNA repair 0%, RORg inh -5% and 12-LOX inh -34%.
Screening Cc1ccc(OCC(=O)Nc2ccccc2C(=O)OCc2cc(=O)n3ccsc3n2)cc1 returned DT40 TDP1 CPT 4%, DT40 TDP1 no CPT -14% and 12-LOX inh -9%.
For OCCCNC(=S)NC1CCCC1 the results were DT40 TDP1 CPT 13%, DT40 TDP1 no CPT 10%, Gal4-VP16 FLuc -3%, ELG1 DNA repair 3%, RORg inh -6% and 12-LOX inh inconclusive.
`CCOC(=O)C1(Cc2ccc(Cl)cc2)CCN(Cc2cn(CC)nc2C)CC1` gave DT40 TDP1 CPT 16µM*, DT40 TDP1 no CPT inconclusive, Gal4-VP16 FLuc 0%, ELG1 DNA repair inconclusive, RORg inh 12% and 12-LOX inh 4%.
For Cc1ccccc1COC(=O)CSc1cnc2ccccc2n1 the results were 12-LOX inh 40%.
`CCC(=O)NCC(c1cccs1)N(C)C` (stereo not drawn) gave 12-LOX inh 42%.
Screening N#C/C(=C/c1cccc(/C=C(/C#N)c2nc3ccccc3[nH]2)c1)c1nc2ccccc2[nH]1 returned 12-LOX inh -29%.
For COc1ccc(-c2csc(NC(=O)CN3C(=O)CCC3=O)n2)cc1OC the results were DT40 TDP1 CPT 0%, DT40 TDP1 no CPT 2%, Gal4-VP16 FLuc -15%, ELG1 DNA repair 3%, RORg inh -3% and 12-LOX inh -12%.
For CCOC(=O)N1CCC(N2Cc3cccc(C(=O)Nc4ccc(OC)c(OC)c4)c3C2=O)CC1 the results were DT40 TDP1 CPT 18µM*, DT40 TDP1 no CPT inconclusive, Gal4-VP16 FLuc 4%, ELG1 DNA repair inconclusive, RORg inh -4% and 12-LOX inh 9%[57.4 µM].
O=C(N1CCN(c2ccccn2)CC1)C1(c2ccc(Cl)cc2)CCOCC1 was read as 12-LOX inh 0%[6.33 µM].
For CCc1cccc2c1NC1(CCCC1)CC2C (stereo not drawn) the results were DT40 TDP1 CPT inconclusive, DT40 TDP1 no CPT 21µM*, Gal4-VP16 FLuc 4%, ELG1 DNA repair 11%, RORg inh -13% and 12-LOX inh -22%.
COc1ccc2cnn(CC(=O)Nc3ccccc3)c(=O)c2c1OC was read as 12-LOX inh 14%.
For Brc1ccc[n+](CCC2CCCCC2)c1 the results were DT40 TDP1 CPT inconclusive and DT40 TDP1 no CPT 10µM*.
Screening CCCCCC(=O)Nc1nc2ccccc2[nH]1 returned DT40 TDP1 CPT 9.2µM*, DT40 TDP1 no CPT 8.2µM*, Gal4-VP16 FLuc inconclusive, ELG1 DNA repair inconclusive, RORg inh 6.3µM* and 12-LOX inh 0%.
Screening COc1ccc(C(C)=O)cc1Cn1c(C)c(C(=O)NCc2ccc(C(C)C)cc2)sc1=O returned DT40 TDP1 CPT inconclusive, DT40 TDP1 no CPT inconclusive and 12-LOX inh 0%.
CC(C)CC(O)C(=O)N1CCC(n2nccc2NC(=O)c2ccccc2)CC1 (stereo not drawn) was read as 12-LOX inh -1%.
Screening Cc1csc(NC(=O)CSc2nc(C)nc3c2c(=O)n(C)c(=O)n3C)n1 returned DT40 TDP1 CPT inconclusive, DT40 TDP1 no CPT 21µM*, Gal4-VP16 FLuc 15%, ELG1 DNA repair 21µM*, RORg inh 27% and 12-LOX inh 14%.
Screening CCS(=O)(=O)N1CCCc2cc(C(=O)Nc3c(C)cccc3C(C)C)ccc21 returned 12-LOX inh 0%.
For COCC(c1ccccn1)N(C)Cc1cn(-c2ccccc2)nn1 (stereo not drawn) the results were 12-LOX inh 68%.
Screening COc1ccc2nc3ccccc3[n+]([O-])c2c1 returned DT40 TDP1 CPT -10%, DT40 TDP1 no CPT inconclusive and 12-LOX inh inconclusive.
For COc1cc(/C=C2\SC(N3CCc4ccccc4C3)=NC2=O)cc(OC)c1OC the results were DT40 TDP1 CPT 21µM*, DT40 TDP1 no CPT 16µM*, Gal4-VP16 FLuc -13%, ELG1 DNA repair 18µM*, RORg inh inconclusive and 12-LOX inh -15%.
Screening Cc1ccc(/C(COc2ccc3c(C)c(Cc4ccccc4)c(=O)oc3c2C)=N/O)cc1 returned 12-LOX inh -7%.
